ALOX12 inh: ALOX12 (human) lipoxygenase inhibition. AID 1671190. Potency, µM (series often up to 108 µM), for the others: at the top dose activity change, negative = inhibition, most hits filed as inhibitors. P18054. purified 12hLO, xylenol orange hydroperoxide absorbance. hit rate 1.1% among 580,000; also: potency is read from the fitted curve at half-maximal effect
Target sequence (P18054 whole entry, looked up): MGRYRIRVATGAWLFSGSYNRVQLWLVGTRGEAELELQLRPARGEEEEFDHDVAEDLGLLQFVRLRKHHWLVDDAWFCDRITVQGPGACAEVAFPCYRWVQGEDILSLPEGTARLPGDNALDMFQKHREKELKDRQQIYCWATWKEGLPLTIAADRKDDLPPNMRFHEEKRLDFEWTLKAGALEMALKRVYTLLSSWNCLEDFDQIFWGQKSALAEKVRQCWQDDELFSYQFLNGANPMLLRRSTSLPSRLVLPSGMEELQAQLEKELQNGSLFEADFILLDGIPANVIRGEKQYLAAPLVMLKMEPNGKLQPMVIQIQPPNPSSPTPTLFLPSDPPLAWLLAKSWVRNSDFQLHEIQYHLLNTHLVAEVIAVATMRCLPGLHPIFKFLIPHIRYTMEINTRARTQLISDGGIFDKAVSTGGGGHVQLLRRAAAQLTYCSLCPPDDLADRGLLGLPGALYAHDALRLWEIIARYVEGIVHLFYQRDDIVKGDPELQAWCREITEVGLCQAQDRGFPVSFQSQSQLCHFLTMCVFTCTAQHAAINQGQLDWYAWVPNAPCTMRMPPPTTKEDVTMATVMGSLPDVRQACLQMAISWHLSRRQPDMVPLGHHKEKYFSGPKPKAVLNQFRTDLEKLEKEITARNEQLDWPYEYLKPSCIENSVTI
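Hydroperoxide product was detected by ferrous iron/xylenol orange as the 573 to 405 nm absorbance ratio. Arachidonic acid at 40 uM (final) was turned over for 30 min at room temperature by 150 nM human 12hLO, pH 7.0 Hepes buffer, after 15 min compound preincubation.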
HT1080 IDH1KD tx: HT-1080 IDH1 knockdown cell toxicity (counter line); Potency, µM (titrated, usually from 46.1 µM), for inactives: at the highest dose activity, negative = toxicity, actives largely listed as cytotoxic; hit rate 2% among 360,000; HT-1080 IDH1 knockdown viability, ATP luminescence, 48 h;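 also: potency is read from the fitted curve at half-maximal effect; 0% = DMSO wells and -100% = cell-free medium wells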
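Knockdown cells (IDH1KD HT-1080) received compounds 2 h after plating at 750 cells/well and were kept 48 h at 37 °C in 5% FBS RPMI. A CellTiter-Glo luminescence read gave % activity for curve fitting.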
IL-1B inflam inh: inhibitors of inflammasome signaling (IL-1 beta secretion). THP-1 LPS/ATP IL-1B secretion, AlphaLISA, 16 h; hits give low values. activity change, % at 57.5 µM. hit rate 4.7% among 360,000. AID 743279; in the data active = activity change below about -50%; inconclusive = mostly about -30% to -49%
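Secreted IL-1B measured by AlphaLISA bead assay after 16 h compound exposure of THP-1 cells; compounds (final up to 57.5 uM) added 1 h before LPS (250 ng/mL) and ATP (1.25 mM) stimulation; lower signal means less secretion.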
HT1080-NT tox: kills 2HG-producing HT-1080-NT fibrosarcoma cells; HT-1080-NT fibrosarcoma viability, CellTiter-Glo ATP luminescence, 48 h; Potency, µM (doses to about 46.1 µM), for the others: at the top dose activity, negative = less viability, most hits filed as cytotoxic; hit rate 1.6% among 360,000;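 also: NT is the 2HG producing partner of a matched IDH1 knockdown line; potency is read from the fitted curve at half-maximal effect; 0% = DMSO-treated cells and -100% = media-only wells without cells; nearly all actives have a fitted effect of over 55% in size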
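Toxicity toward the 2HG-producing NT line was scored as %Activity, normalised to DMSO and no-cell wells, from CellTiter-Glo luminescence after 48 hours' treatment.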
DT40 TDP1 no CPT: qHTS for Inhibitors of human tyrosyl-DNA phosphodiesterase 1 (TDP1): qHTS in cells in absence of CPT; DT40 Tdp1-/- hTDP1 cells, no CPT, ATP luminescence, 48 h; Potency, µM (titrated, usually from 46.2 µM), without a hit: at the highest dose activity change, negative = growth inhibition, actives largely listed as inhibitors; hit rate 15% among 420,000; AID 686978, 2013; also: potency is read from the fitted curve at half-maximal effect; nearly all actives have a fitted effect of over 55% in size
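Seeded 400 DT40-hTDP1 cells/well (vehicle DMSO, no 20 nM CPT); pinned compounds; ≥48 hr at 37 °C; CellTiter-Glo luminescence as viability measure.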
DT40 TDP1 CPT: growth inhibition of DT40 Tdp1-/-;hTDP1 cells with camptothecin (screen for TDP1 inhibitors). chicken DT40 Tdp1-/-;hTDP1 cells + 20 nM CPT, ATP luminescence, 48 h. AID 686979. Potency, µM (titrated, usually from 46.2 µM), for the others: at the highest dose activity change, negative = growth inhibition, usual class: inhibitors. hit rate 12% among 420,000; also: potency is read from the fitted curve at half-maximal effect; nearly all actives have a fitted effect of over 55% in size
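Chicken DT40 Tdp1-/- cells stably complemented with human TDP1 were seeded at 400 cells/well in medium containing 20 nM camptothecin, exposed to pin-transferred compounds, and grown at 37 °C for at least 48 hr. Viability was read as ATP luminescence.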
* marks the source's active call; other numbers are inactive results; ? = inconclusive; . = not tested or not shown; ! = not confirmed by another sample; [ ] = another dose, or the depositor's remark. The entries come from a sample that favours hits as a whole. Unless noted, calls follow the shape of the dose curve; as a rule, active = well fitted curve in the direction sought with a large enough effect; inconclusive = small, poorly fitted or top-dose-only effect, or another doubt; inactive = no such curve, though single readings can be large; an effect the other way counts as inactive or inconclusive. Unless noted, % is scaled to controls: 0 for no effect and ±100 for the full control effect.

SMILES	ALOX12 inh	HT1080 IDH1KD tx	IL-1B inflam inh	HT1080-NT tox	DT40 TDP1 no CPT	DT40 TDP1 CPT
O=C(c1cn(CCN2CCNCC2)nn1)N1C[C@@H]2CC[C@H](C1)N(CC1CC1)C2	1%	.	.	.	.	.
O=c1c(NCCc2ccc(Cl)cc2)c(-c2ccccc2)c1=O	-6%	8%	-11	-2%	-2%	-24%
CCC(=O)N(CC)c1nc(-c2cc(OC)ccc2OC)cs1	7%	15%	-23	-2%	?	?
CCOc1ccccc1C(=O)Nc1cc2c(cc1N1CCCCC1)n(C)c(=O)n2C	-71%	.	.	.	18µM*	15µM*
O=C(CSc1nc2ccccc2s1)Nc1ccc(N2CCOCC2)c(Cl)c1	?	-4%	-4	3%	21µM*	16µM*
O=C(Nc1ccccc1)Nc1ccncc1	0%	-11%	0	-17%	21µM*	?
NC(=O)CNC(=O)C1=C[C@@H](NC(=O)Cc2cccs2)[C@@H](O)[C@H](O)C1	-7%[176 µM]	.	.	.	.	.
COc1ccc(N2CCN(c3nc(C(=O)N4CCN(C)CC4)cs3)CC2)cc1	3%	.	.	.	.	.
COC(=O)c1ccc(NC(=O)c2nc(S(=O)(=O)Cc3ccccc3F)ncc2Cl)cc1	.	.	.	.	0.89µM*	0.71µM*
CCOC(=O)c1cccc(NC(=O)CCC2CCCCC2)c1	7%	.	.	.	.	.
Fc1ccc(CN2C3=NCCCN3c3ccccc32)cc1	-6%	1%	-18	0%	?	?
Cc1nc2c3cc(F)ccc3n(Cc3ccccc3)c2s1	-19%	?	110	?	?	?
CN(C)c1ccc(-c2nc(-c3cccs3)c(-c3cccs3)[nH]2)cc1	?	.	.	.	9.2µM*	10µM*
COc1ccc2c(c1)c(C(=O)N/N=C/c1ccccc1Cl)c(C)n2C	?	4%	-19	-2%	8.2µM*	21µM*
CCCC[C@H]1COCCS(=O)(=O)N1Cc1cccc(F)c1	10%	-4%	3	2%	13µM*!	?
Cn1ncc2c(C(=O)NCc3cccnc3)cc(-c3ccc(Cl)nc3)nc21	-14%[6.33 µM]	.	.	.	.	.
COc1ccccc1N1CCN(C(=O)CSc2ncnc3scc(-c4ccccc4)c23)CC1	-10%	-14%	-16	-8%	16µM*	?
O=C1NCCCCCCN(C(=O)CCC2CCCC2)[C@H]2CCCC[C@@H]12	30%	.	.	.	.	.
CN(C)c1ccc(/C=C2\C=Cc3ccccc32)c(Cl)c1	.	.	.	.	13µM*	?
COc1ccc(OC)c(NC(=O)CSc2c3c(nc4cc(Cl)ccc24)CCCC3)c1	2%	.	.	.	23µM*	?
C=C1CC2C(=O)N(Cc3cc(OC)ccc3OC)C(C(=O)OCC)(C(=O)OCC)C1N2C(=O)OC(C)(C)C (stereo unspecified)	-1%	3%	0	2%	?	21µM*
CC1CCN(S(=O)(=O)c2ccc(Cl)cc2Br)CC1	-14%	-2%	7	-1%	-26%	2%
CN1C[C@H](NC2CCOCC2)CCC[C@@H](C(=O)NCc2cc(F)cc(F)c2)CC1=O	1%[176 µM]	.	.	.	.	.
O=C(Cn1cnc([N+](=O)[O-])n1)N/N=C/c1cc(Cl)ccc1O	?	?	169	?	7.3µM*	4.6µM*
Cc1cccc(NS(=O)(=O)c2ccc(C3CCCCC3)cc2)c1	26%	?	-11	?	15µM*	21µM*
SMILES	ALOX12 inh	HT1080 IDH1KD tx	IL-1B inflam inh	HT1080-NT tox	DT40 TDP1 no CPT	DT40 TDP1 CPT
O=C(Cc1ccccc1)c1c[nH]c(C(=O)C(Cl)(Cl)Cl)c1	-6%	16%	-7	17%	6.5µM*	2.9µM*
CCC(=O)c1ccc2c(c1)N(CCCN1CCN(CCO)CC1)c1ccccc1S2	.	.	.	.	4.7µM*	3µM*
Cc1ccc(S(=O)(=O)CC(=O)Nc2nc(-c3ccccc3)cs2)cc1	0%	-24%	-14	-25%	21µM*	-18%
O=C(Nc1ncc(Cc2cccc(Cl)c2)s1)c1cccs1	8%	?	-25	?	?	?
Cc1cccc(NC(=O)C2CCC(CNS(=O)(=O)c3ccc4c(c3)CCCC(=O)N4)CC2)c1C (stereo unspecified)	-13%	.	.	.	-26%	?
C=CCOC(=O)C1=C[C@H](c2csc3ccccc23)C[C@H](OCc2ccc(CO)cc2)O1	-28%	-3%	0	-10%	21µM*	?
Cc1ccc(-n2ncc(C(=O)NCc3ccccc3C)c2-n2cccc2)cc1	-16%	.	.	.	23µM*	?
COc1cccc(NCc2cc(=O)oc3cc(C)c(O)cc23)c1	?	-1%	-6	-24%	?	?
CN(CC1CCCCC1)C1CCc2nn(C)c(=O)n2CC1 (stereo unspecified)	-3%	.	.	.	.	.
Cc1ccc(-c2cc(C(F)F)n3ncc(C(=O)N4CCN5CCCC5C4)c3n2)cc1 (stereo unspecified)	4%	-7%	?	-9%	?	15µM*
CN(Cc1cn(C)c2ccccc12)C(=S)Nc1cc(F)cc(F)c1	-10%	0%	-14	1%	?	-25%
COCOc1cccc(CN2CCC2(C)C(=O)Nc2cc(OC)ccc2OC)c1 (stereo unspecified)	1%	-18%	24	?	?	26µM*
CCn1cc(CN(C)C(=O)/C=C/c2ccc([N+](=O)[O-])cc2)c(C)n1	-4%	-2%	0	1%	15µM*	?
CC(C)NC(=O)Nc1cccc2c1O[C@H](CN(C)S(=O)(=O)c1ccc(F)cc1)[C@@H](C)CN([C@H](C)CO)C2=O	-8%	2%	-5	1%	-28%	16µM*
Cc1ccc(N2CCN(c3c(CN4CCCC4)c(=O)oc4ccccc34)CC2)c(C)c1	1%	.	.	.	?	16µM*
COc1ccc(Nc2nc(NCCN3CCOCC3)nc(Nc3ccc(OC)cc3)n2)cc1	?	-13%	-91*	-29%	14µM*	11µM*
COc1cc(/C=N/NC(=O)NC23CC4CC(CC(C4)C2)C3)ccc1O	?	?	?	26µM*	?	-24%
